The whole screen tested about 53,000 sequences, of which about 3,700 (7%) were called active. Only a selection was taken, and actives are over-represented in it overall. Values without a mark were called inactive.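 The calls were made as follows: active = gene knockdowns whose robust z-score for IL-1 alpha signal is at least 2 or at most -2, so actives lie on both sides; inactive = the rest.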
Assay: Components of the Cytosolic LPS Sensing Pathway: Gene Identification via Genome-wide siRNA Screen;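 also: robust z of the log signal after scaling to non-targeting control siRNA wells of the plate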
Settings: RAW264.7 macrophages, IL-1a HTRF, actives lie on both sides, screened at 100 nM (by protocol), cells primed 5 h with Pam3CSK4 first
Method in brief: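 RAW264.7; siRNA 100 nM final, RNAiMAX, 48h 37 degrees C; Pam3CSK4 5 h; LipidA + TransIT-TKO 24 h; IL-1a HTRF; CellTiter-Glo viability; robust z vs negative-control median.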

Sequence	z-score
GGCAAAAUUUGUGUGCAAATT against Mrc1	1.02
GGACUUUUGUGUAUAGUUATT against Smad1	1.59
GGAGACAUGGACCAUGGCUTT against Mapt	0.37
GAAGACUUCAAUCAACCAGTT against Trim6	-0.396
GGAAGAAGCUCUAUGCUGATT against Fbxo9	-0.589
GGAGAACAACAGUAAUUACTT against Reps2	-1.28
GCUACGGAUGCUUUUCAAATT against Ube2i	-0.351
GGAGGAACAUAUGCUCAGATT against Lce1e	-2.99 (active)
GGUGGAAUGAUAGUGUUCATT against Neurl1b	1.67
GCGAUUGUCCAAGAAUUCCTT against Crcp	0.822
GGUCUUCAUGGUCAAAGUGTT against Fzd10	2.11 (active)
GGCCAACAUCUGCUAUGUCTT against Hao2	-2.58 (active)
GGACAUAAAAGUGUCUCGATT against Cldn13	0.16
GGAUGUGUUAUCGGUGCUCTT against Mup21	-0.303
GGGUCAAUCAUGAAUGUUUTT against Pak4	-1.02
CUCCUUGUCUACCUGAAUATT against Vmn1r213	-1.44
GGUUCUUUCCAAACAAGAGTT against Evc	1.1
GGGAAGGAAGAAUUUAUUUTT against 6430571L13Rik	1.24
GCCCUUUUCAUUCUCCAGATT against Zdhhc25	4.39 (active)
GGGUGAAGAUUCUCUACAATT against Dctn3	-0.621
GCUAAGUUUCACCCAAAGGTT against Dennd2c	1.42
GGAGCAAGACAUAUAGAAATT against Spsb2	2.26 (active)

Sequence	z-score
GGGUUAGGUUGGGAUGGAUTT against Ccnd3	-0.466
GCAGUACUAAGGAAGAUAUTT against Nudcd1	-0.842
GGAAACUUUUACUUCACAGTT against P3h1	-0.322
GGCGCAUUAGCAGAGACUGTT against Mrps5	4.17 (active)
CCGUCUUCUGCUGUGGAACTT against Ctrc	2.6 (active)
GACCCAGGCUCUGCUCUUUTT against Olfr1413	0.413
GCAAGUCCAUUCUUUUUCATT against Tmprss11g	-0.643
UCAACUCAAACUAUGUCGATT against Hoxb4	-0.172
GGAAGUAUUAAUGUACAACTT against Msmo1	0.0519
GCCUGAGGAUCUAUAGAUATT against Prss29	-1.36
GCAGAUAAUUUUAACCCUCTT against Inpp5b	0.641
GGAGAACAUAAUGAAAUCUTT against Fam50a	-0.0744
GGACAUCUGGUUAUGAAUGTT against B3galt6	-0.111
GCCACUCACUAUGCUACUCTT against Pnpla2	-2.62 (active)
GGCCCAUAUCUGCUCUCAUTT against Ssc5d	-2.04 (active)
GCCGUACGAAAAAUAAGCATT against Rps7	-0.402
GGAAGAUCGAGAAUGUUCCTT against Ppih	0.174
CGGUGAUAACAGACAUUAATT against Aldh8a1	-0.561
GCUCUACUGCUUCCUUGUUTT against Olfr229	-0.338
GGGCAUUGUUGUUUCUAUUTT against Lhfp	-0.0841
GGUUAUAGCUUCAAUAGCUTT against Bphl	-0.61
GAGCUGGGAGGUUUCACAGTT against Tspo	-1.42

Sequence	z-score
GCUAAUCGAAGUUGAAAUUTT against Soga3	-0.316
CGCUAUGAAACCUCACUAATT against E2f1	-0.598
GGAUUCUGAGUGUACGUUUTT against Zfp28	0.0227
GGCACAGAAAAUCUUCAAATT against Ap2a1	0.97
GGCCUGUAGUCAAUGGAAATT against Magi2	-0.382
GGACCUGGAUCUAUCCUACTT against Lrfn1	-0.969
GGAAACAACUUUCUAUAACTT against Vmn1r195	-0.487
GGCUGCCUAACUGAUAACATT against Inpp4b	0.24
CCUAGAUUCUGAAUUCGAATT against Pdzd8	-1.09
CCGUGAUCUUAAACCCUCUTT against Mapk7	-0.988
GCGAGCUAUUCUUCCUUGUTT against Eif4a1	-2.13 (active)
GCAGUGAAGUCCAAGUUAGTT against Pold3	-0.456
GGCAUUAAAGACCUGUUAATT against Kpnb1	-0.887
GCAUUUCAAUCGCACGUUUTT against Gal3st2	-0.893
CCCACUUACUUUUGAUGUUTT against Uba1	-0.232
GGGUUUGUGGGAUACAAUCTT against Smarce1	2.97 (active)
GCGAUUGAGCAGUGAAUAATT against Fam216b	1.06
GGAUUUUGCACUAUAACAATT against Zmat3	3.83 (active)
GCCACGACCUGGAACAACUTT against Taf6l	-0.479
CCUACAGAGUACCCUGUCUTT against Gas2l2	-2.56 (active)
GGAGAUUCAGAAUUACUGATT against Krit1	-0.818
CCAAUUCCUGGGUGCACACTT against Olfr309	-0.691

Sequence	z-score
GGAGGAUGGCUUUACCGCATT against Mib2	-1.64
GGACAGCAGUAAAUAUACUTT against Coq3	0.423
GCAGUUGACAUUUACUCUCTT against Nol10	2.36 (active)
GGAGAGUGCUGUGAAGCCATT against Vegfb	-0.943
GGGUGGCUAUGGACAAAAATT against Arl5c	0.887
GGAUAGAAAAUCUGUGUUUTT against Trim60	-0.401
CCUAAAGUCUCUGAAUCAGTT against Fyb	0.45
GCCCUGGAUCAUUGAGUGATT against Atp2b1	0.749
CCCAGGUAGAGACAUUGCUTT against 6330444E15Rik	-1.89
GGAACUAUACCAAAGGCAATT against Cfap65	-0.198
GGAACUCCUCAAACGAAGGTT against Bmp3	0.553
GGCCAACACUCAGAAAAGGTT against Zfp474	1.59
GGACAAGUUCUGUUGGUAUTT against Zfp275	0.121
CUGGAUGCAUUAACUUCUUTT against Olfr1219	0.326
GGCCCUCCCAAAUCAUUUGTT against Slc30a6	0.188
CCAAUGCAAGUGCUACAGUTT against Zfp277	-2.64 (active)
GGCUACAGAAGCUACUAAATT against Akr1c6	1.23
GGAGAGUAUCUGAAGUUUCTT against Jak2	1.8
GGAUCACUAACUUUUCCAATT against Trpc3	3.46 (active)
GGCAUACCGUAAAAGUGGCTT against Olfr73	-1.95
CGGGUUCUACUAUCAUGCATT against Ltbp4	0.259
CCGAGCAGUAUGUGAACGUTT against Cela1	3.56 (active)

Sequence	z-score
GGGUAAACUGUGGAGAAAUTT against Fam214b	-0.833
CCAGACACAUAGGACAAAATT against Slco3a1	-0.00454
CGGAAAAUCCUGCCUCCCUTT against S100pbp	-0.36
GGGAAGAAAAUGAAAGGUUTT against Cdk5rap2	-1.14
AACUAGCAAUAUGAUGGAGTT against Chic1	-0.55
GCUGGUAGCAUUCUUAUCCTT against Xylt2	0.529
GCAAUACUAUUCAGUCCAUTT against Gnai3	-2.45 (active)
GGCCAACCUGUUCAUCAGCTT against Bdkrb1	-0.0817
GGUCUUCUACUCCUUCUCATT against Slc6a19	-2.09 (active)
GCAGCUUUAGGUCCAUUCGTT against Pkd2l2	-0.696
GGAUGUCAGGACAAAACCATT against Olfr1335	-2.51 (active)
GCGUGAACCGUUUGAUGAGTT against 9030612E09Rik	1.04
GGCUUUAUAUGAAACUCCUTT against Acrv1	-2.01 (active)
GGAAGGAUCUAAUCUUUUUTT against Vamp2	1.56
GGCUAUGCACUACUCAUUGTT against Galk1	-0.607
GCUGAUUGCCUCGGAGAAUTT against Shmt1	-0.0766
GCAGCUAAAACAAGUUUGATT against Sntg2	-0.565
GGGUGCAUAAGCAAGCUGUTT against Nkiras2	-0.992
GCAUAUCUAUAACAGAGCCTT against Rnase2a	-1.23
CCACAAUCAUUAACAAGCUTT against Arl6	0.389
